The list is a sample of the results.
aSyn UTR act: Activators working through SNCA 5'UTR binding (MLPCN) | activity score, % (tested at 7.5 µM), hits read low | 7.1% of 300,000 active | alpha-synuclein 5'UTR reporter, activators screen; in the data active = activity score below about -60%
A number is an active result; . = inactive.

SMILES | aSyn UTR act
CSc1ncc(C(=O)Nc2ccc(C(C)=O)cc2)c(C)n1 | -86.6
CCc1ccc(C(=O)CCC2CCCCC2=O)cc1 (stereo unspecified) | -130
CCC(=O)Nc1cccc(NC(=S)NC(=O)c2cccs2)c1 | -161
CCC(=O)N(c1ccc(C(=O)O)cc1)c1nc(-c2ccc(OC)cc2)c(C)s1 | -184.7
CCOc1ccc(/C=C/C(=O)c2c(O)cc(C)oc2=O)cc1 | -182
O=C(NC1=NCCS1)c1ccc(OCC2CCCO2)cc1 (stereo unspecified) | -77.0
Cc1c(C(=O)Nc2nc3ccccc3[nH]2)oc2ccc(Br)cc12 | -158
CCN(CC)C(=N)/C(C#N)=N/Nc1ccc(C)cc1 | -136
c1ccc(CCSc2nccn2-c2ccccc2)cc1 | -121
COc1cc(-c2ccccc2)nc(N)n1 | -117.0
Cc1cccc(-c2nc(N)nc(N)n2)c1 | -73.6
C/C(O)=C(\N=Nc1cc(C)ccc1O)C(N)=O | -65.5
COc1ccccc1NC1=C(Cl)C(=O)N(c2ccccc2)C1=O | -70
Fc1ccc2nc(Nc3nc4c(F)cccc4s3)sc2c1 | -235
CCn1c(C)csc1=NC(=O)c1ccccc1O | -249.5
Cc1ccccc1Cn1ccc(-c2ccc3c(c2)OCO3)n1 | -130
COc1nc(-c2ccccc2)cc(-c2ccc3c(c2)OCO3)c1C#N | .
COc1ccccc1-c1noc(-c2cccs2)n1 | -235.7
CCc1ccc(-c2cn3nc(C)c(C)nc3n2)cc1 | .
Cc1ccc(NC(=S)/C(=C(\[O-])c2ccc(C)c([N+](=O)[O-])c2)[n+]2ccccc2)cc1C | -158
Cc1ccsc1/C=N\NC(=O)c1cc(C(C)(C)C)[nH]n1 | -138
COc1cc(N2Cc3ccccc3C2)ccc1C=O | -151
COc1ccc(Nc2nc3ccccc3n2C)cc1 | -101
O=C(Nc1ccc(N2CCOCC2)c(Cl)c1)c1ccc(F)cc1 | -140.0
Cc1ccc(C(=O)Nc2ccc(OCc3ccccc3)cc2)s1 | -107
SMILES | aSyn UTR act
CN(C)/C=C/C(=O)c1ccc(Cl)c([N+](=O)[O-])c1 | -73
Cc1cc(C(=O)Nc2ccncc2)ccc1[N+](=O)[O-] | -64.8
COc1ccc(NC(=O)Cn2nnc(-c3ccccc3NS(=O)(=O)c3ccc(OC)cc3)n2)cc1 | .
c1ccc(CN=C2NN=C(c3ccccc3)CS2)cc1 | -182
Cc1cccnc1NC(=S)NC(=O)c1cccs1 | -398.5
COc1ccc(N/C=C2\CCc3ccccc3C2=O)cc1 | .
CCc1nnc(NC(=O)C2Cc3ccccc3CN2S(=O)(=O)c2cccs2)s1 (stereo unspecified) | -105
O=[N+]([O-])c1cc(-c2cnc3ccccc3n2)ccc1Oc1ccc(Cl)cc1 | -65
c1ccc(SCc2nc3ccccc3s2)nc1 | -113
O=C(Nc1ccc(F)cc1)NC1CCCCCCC1 | -96
Cc1c(OCC(=O)NCc2cccnc2)ccc2c3c(c(=O)oc12)CCC3 | -71
Cc1ccc(N=Nc2ccc(N)cc2C)c(S(N)(=O)=O)c1 | -80
COc1cccc(OCCOc2ccccc2[N+](=O)[O-])c1 | -155
CC1Cc2ccccc2N1C(=O)c1ccc(Br)o1 (stereo unspecified) | -129
CCOc1cc(/C=N\NC(N)=O)cc(Br)c1OC(C)C | .
CCC(=O)Nc1cccc(-c2cn3ccccc3n2)c1 | -89.3
Cc1ccc(N=Nc2cc(C)ccc2N)cc1 | .
Cc1nc2ccc(Cl)cc2nc(C)/c1=N\O | -219
Cc1ccc2nc(C)/c(=N\O)c(C)nc2c1 | -239
CCCN(C(=O)c1ccco1)c1nnc(-c2cccc(C)c2)s1 | -143.1
O=C1NC(c2ccccn2)Nc2sc3c(c21)CCC3 (stereo unspecified) | -124
O=C(COC(=O)/C=C/c1ccccc1[N+](=O)[O-])Nc1ccc(OCc2ccccc2)cc1 | -122
Oc1ccc(N=Nc2c(O)ccc3ccccc23)cc1 | -97.6
O=C(Nc1ccccc1)c1ccc2snnc2c1 | -78.8
C/C(=N\OCc1ccc(C#N)cc1)c1ccccc1 | -120
SMILES | aSyn UTR act
COc1ccc2cc(C(=O)NCc3ccco3)c(=O)oc2c1 | -93
O=C(Nc1ccc2oc(-c3ccccc3)nc2c1)C1CCCO1 (stereo unspecified) | -161.9
CCS(=O)(=O)N1CCC(C(=O)Nc2ccc3c(c2)CCC3)CC1 | -83
O=C(Nc1ncccc1Cl)c1cc2ccccc2o1 | -74.0
COc1ccc(C(=S)N2CCOCC2)cc1OS(=O)(=O)c1ccccc1[N+](=O)[O-] | -69.8
O=C(Nc1nc2ccccc2s1)Nc1ccc([N+](=O)[O-])cc1Cl | -99
COc1ccc(/C=C/C(=O)c2ccc(NC3=NCCCS3)cc2)cc1OC | -99
C=CCOc1ccc(NC(=O)C(=O)NCCCn2ccnc2)cc1 | .
CCOC(=O)Cc1csc(NC(=O)c2sc3nc4c(C)cc(C)cc4cc3c2N)n1 | -94.2
O/N=C/c1ccc2ccccc2n1 | -79
COc1cccc(-c2nnc(N(C)C(=O)C3CCOC3)s2)c1 (stereo unspecified) | -71
Nc1nnc(SCc2coc(-c3ccc(Cl)cc3)n2)s1 | -118
O=C(CCCOc1ccc(Cl)cc1Cl)Nc1ccccc1C(=O)O | -83.2
CCOc1ccc(C(=O)c2ccc(OCC)c(N)c2)cc1N | -70
Cc1ccc(NC(=O)N2CCc3ccccc3C2)cc1 | -212
C/C(=N\NC(=O)c1ccc(NS(=O)(=O)c2cccs2)cc1)c1ccccn1 | .
COc1cc(NC(=O)c2ccc3snnc3c2)cc(OC)c1 | -64.6
NC(=O)C1CC(=O)N(c2ccc(OCc3ccc(Cl)cc3)cc2)C1 (stereo unspecified) | -146.0
Cc1cc(C)c2nc(NC(=O)c3ccc([N+](=O)[O-])o3)sc2c1 | -144
CC(C)OC(=O)c1cccc(NC(=O)c2ccccc2)c1 | -132.2
COc1ccccc1/C=C/C=C(\C#N)C(=O)NC(C)c1ccccc1 (stereo unspecified) | -74
Cn1c(-c2ccc3ccccc3n2)nc2cnccc21 | -74.3
Cc1cc(Cl)cc2c(N=Nc3ccccc3C(=O)O)c(O)[nH]c12 | -68
Fc1cccc2sc(N3CCOCC3)nc12 | -80
COc1ccc(NC(=O)c2cnn(-c3ccccc3)c2C)cc1 | -62
SMILES | aSyn UTR act
CC(Oc1ccccc1)C(=O)NC1=NCCS1 (stereo unspecified) | -108.2
O=C(O)/C=C/C(=O)Nc1ccc2c(c1)C(=O)c1ccccc1C2=O | -64.8
O=C(N/N=C\c1cccc(OC(=O)c2ccco2)c1)c1ccc2c(c1)OCO2 | -64.7
Cc1ccc(C(=O)Nc2ccc3c(c2)OCO3)o1 | -118.0
Cc1ccc(NC(=O)c2ccc(C(C)(C)C)cc2)cc1[N+](=O)[O-] | -159
Cc1ccc(-c2nnc(SCC(=O)Nc3ccccc3F)o2)cc1 | .
Cc1ccc(NC(=O)c2cncc(Br)c2)cc1S(=O)(=O)N(C)C | -127
Brc1ccc(/C=N/Nc2ccccn2)cc1 | -193.2
Fc1cccc(NCc2cn3ccccc3n2)c1 | -97
O=C(/C=C/c1cccc2ccccc12)N1CCOCC1 | -63
COc1ccccc1NC(=O)c1ccc2nsnc2c1 | -112
CCn1c(=O)c(C(=O)Nc2ccsc2C(=O)OC)c(O)c2ccccc21 | -65
CC(C)(C)C(=O)Nc1nnc(CCc2ccccc2)s1 | -125.9
Cc1occc1C(=O)NN=C1C2CC3CC(C2)CC1C3 | -140.9
O=C(CSc1ccccc1)Nc1ccc(-c2nc3ccccc3[nH]2)cc1 | -170.9
COc1cc(/C=C2/CCC/C(=C\c3cc(O)c(OC)c(Cl)c3)C2=O)cc(Cl)c1O | -143
CC1CCCCN1C(=O)C1CC(c2ccc(F)cc2)=NO1 (stereo unspecified) | -88.7
Cc1ccc(C(=O)Nc2nnc(SCC(=O)N3CCCc4ccccc43)s2)cc1 | .
O=c1c2ccccc2cnn1CCOc1cccc(Br)c1 | -153
C/C(=C\C(=O)c1ccccc1)Nc1ccc(O)cc1 | -102
CC(=O)NC(=S)Nc1sc2c(c1C#N)CCCCC2 | -120
